Rows were chosen to be rich in hits. Some 2.4% of all compounds tested hit in one or more screens of this group.
Mcl1-Noxa inh – Mcl-1/Noxa interaction inhibition; Q07820; hit rate 1.5% among 220,000; AID 1022; inhibition, % at 21.7 µM; TR-FRET Mcl-1/Noxa peptide binding, 2 h;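 active means compounds that cut the protein-peptide binding signal by more than 50% relative to plate controls in a single-dose test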;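 further: His-tagged Mcl-1 with rhodamine Noxa BH3 peptide and terbium anti-His antibody; 0% = Mcl-1 plus Noxa peptide wells and 100% = peptide-only wells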
Target sequence (Q07820 whole entry, looked up): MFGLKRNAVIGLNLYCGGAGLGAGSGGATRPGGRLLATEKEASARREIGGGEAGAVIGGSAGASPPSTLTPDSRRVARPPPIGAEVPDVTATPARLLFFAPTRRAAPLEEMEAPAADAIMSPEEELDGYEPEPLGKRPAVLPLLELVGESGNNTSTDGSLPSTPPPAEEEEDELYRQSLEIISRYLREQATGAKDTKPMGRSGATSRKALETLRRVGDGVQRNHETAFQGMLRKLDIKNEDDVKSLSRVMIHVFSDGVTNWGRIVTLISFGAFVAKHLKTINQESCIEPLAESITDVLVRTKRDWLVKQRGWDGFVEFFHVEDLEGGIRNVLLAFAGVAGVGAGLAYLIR
MCL1-BIM inh – disrupts human MCL1 binding to BIM-BH3 peptide. GST-MCL1 / FITC-Bim-BH3 fluorescence polarization. hit rate 0.68% among 320,000. Q07820. inhibition, % at 10.9 µM;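 active means inhibition above the mean inhibition of all tested compounds plus 3 SD, set per campaign, cut at about 40% in these data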;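 further: 0% = DMSO wells and 100% = unlabeled Bim-BH3 peptide control; higher means more loss of mP so more displacement of Bim peptide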
Mcl-1 Bim block – human Bim-Mcl-1 interaction inhibition | Q07820 | Bead-based flow cytometry, Bim peptide-Mcl-1 binding | inhibition, % at 10 µM | hit rate 0.1% among 190,000 | AID 1009; in the data active means inhibition above about 40%;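 further: 0% = no compound tracer wells and 100% = peptide blocker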
L929 necroptosis – blocks zVAD induced death of L929 cells; L929 zVAD necroptosis rescue, ATP luminescence, 24 h; with zVAD 60 µM; viability rescue, % at 10 µM; hit rate 0.38% among 220,000; AID 1377;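 active means activation, scaled between plate controls, above about 75%, limit read from the data; inactive means activation under that limit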;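 further: 0% = zVAD with DMSO and 100% = DMSO alone without zVAD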
Mcl1 Bid PPI – Mcl-1/Bid interaction inhibition. Q07820. TR-FRET Mcl-1/Bid-Dy647 peptide binding, 1536-well. inhibition, % at 21.7 µM. hit rate 0.97% among 220,000. AID 1021;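 active means compounds that cut the binding signal by more than half at the single screening dose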;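 further: His-tagged Mcl-1 with europium anti-His antibody binding Bid BH3 peptide; 0% = Mcl-1 plus peptide wells and 100% = peptide-only wells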
TNF death inh – TNF-alpha cell death inhibition in Jurkat FADD-/- cells; Jurkat FADD-/- TNF necroptosis rescue, ATP luminescence, 24 h; 0 = TNF only, 100 = no-TNF cells; activation (protection from cell death), % at 10 µM; hit rate 0.068% among 220,000; AID 463075;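 active means activation, meaning protection from cell death, of at least 50% relative to plate controls; inactive means activation below 50%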;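 further: necroptosis triggered by 40 ng/mL TNF-alpha added together with compound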
BCLXL inh confirm – Bcl-xL (human) inhibition, MCL1 counter-screen confirmation; shares compounds with MCL1-BIM inh; GST-Bcl-xL / FITC-Bim BH3 peptide FP binding; inhibition, % at 10.9 µM; hit rate 54% among 1,700;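 active means inhibition above a cutoff equal to the mean inhibition of all tested compounds plus 3 SD, cut at about 30% in these data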;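 further: 0% = DMSO wells and 100% = unlabeled Bim BH3 control peptide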
Target sequence (Q07817 whole entry, looked up): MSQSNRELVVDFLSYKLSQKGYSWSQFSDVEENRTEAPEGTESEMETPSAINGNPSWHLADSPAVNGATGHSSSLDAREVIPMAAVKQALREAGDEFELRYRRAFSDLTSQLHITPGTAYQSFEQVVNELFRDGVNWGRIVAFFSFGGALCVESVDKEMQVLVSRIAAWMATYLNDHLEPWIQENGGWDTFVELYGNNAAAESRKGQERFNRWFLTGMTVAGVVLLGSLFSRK
MCL1 BIM confirm – MCL1-BIM-BH3 interaction inhibition, confirmation; GST-MCL1 / FITC-Bim-BH3 fluorescence polarization; hit rate 61% among 1,700; shares compounds with MCL1-BIM inh; inhibition, % at 10.9 µM; AID 2168;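 active means inhibition above the average of all tested compounds plus 3 SD, cut at about 40% in these data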;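 further: 0% = DMSO wells and 100% = unlabeled Bim-BH3 control peptide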
An asterisk follows results filed as active; nt = no result shown; + = active, no number.

SMILES	Mcl1-Noxa inh	MCL1-BIM inh	Mcl-1 Bim block	L929 necroptosis	Mcl1 Bid PPI	TNF death inh	BCLXL inh confirm	MCL1 BIM confirm
O=C(O)c1cccc(N2C(=O)c3cc([N+](=O)[O-])cc4cc([N+](=O)[O-])cc(c34)C2=O)c1	nt	46.9*	nt	nt	nt	nt	21.4	45.3*
N#CC1(NC(=O)COC(=O)c2ccccc2[N+](=O)[O-])CCCCC1	nt	-0.5	nt	nt	nt	nt	nt	nt
O=C(Nc1ccc(F)cc1F)c1noc2c1CCC2	18.6	46.5*	-1.0	1.1	-24.2	2.9	18.6	66.0*
N#C/C(=C\c1cccc([N+](=O)[O-])c1)C(=O)NCC1CCCO1 (stereo not given)	25.1	50.1*	0.0	-0.9	-32.4	-7.4	1.7	-0.2
Cc1cc(C)c[n+](-c2[nH]c(=O)sc2/C=N/NC([S-])=Nc2ccccc2)c1	12.9	167.4*	-7.0	2.3	-54.5	0.8	60.7*	59.6*
NC(=O)c1ccsc1N	23.9	189.4*	0.0	0.5	-16.8	-1.3	10.8	2.0
COc1ccc(/C=C/C(=O)Nc2sc3c(c2C(=O)NCc2cccnc2)CCCC3)cc1	7.7	4.9	-3.0	-0.1	-18.6	-6.3	nt	nt
CCc1sc(C(C2C(=O)CC(C)(C)CC2=O)C2C(=O)CC(C)(C)CC2=O)cc1[N+](=O)[O-]	48.3	43.0*	5.0	1.4	32.6	-2.8	15.1	56.6*
CC(C)(C)c1cc[n+](-c2[nH]c(=O)sc2/C=N/NC(=O)c2ccccc2[O-])cc1	nt	126.1*	nt	nt	nt	nt	84.3*	128.7*
Cc1ccc(N2C(=O)C(Cl)=C(N3CCCCCC3)C2=O)c(C)c1	nt	-0.5	nt	nt	nt	nt	nt	nt
Cc1ccc(S(=O)(=O)NNC(=O)c2ccccc2O)cc1	30.4	44.0*	-1.0	1.4	-46.1	0.7	12.3	29.1
Cc1cc(NC(=O)COC(=O)C2CC(=O)N(c3cccc(C)c3C)C2)no1 (stereo not given)	nt	0.7	nt	nt	nt	nt	nt	nt
Cc1c(O)c2c3c(cccc3c1O)C(=O)N(c1ccccc1)C2=O	-8.9	97.9*	-3.0	-0.3	-5.7	-1.7	92.3*	105.3*
Cc1ccc(NC(=O)c2ccc(-n3cccn3)c([N+](=O)[O-])c2)cc1	18.0	-5.5	10.0	0.4	-20.9	-0.4	nt	nt
O=C1/C(=C/c2ccco2)Oc2c1ccc(O)c2CN1CCCCC1	53.9*	127.8*	1.0	nt	-13.4	6.2	131.6*	148.5*
CCOC(=O)CNC(=O)c1cc(-c2ccccn2)nc2c(C)c(Cl)ccc12	9.9	9.0	0.0	2.2	-20.9	0.2	nt	nt
CN(C)c1ccc(NC(=O)CSc2nc(C3CC3)nc3ccccc23)cc1	nt	3.8	nt	nt	nt	nt	nt	nt
O=C(c1nc2ccc(Cl)cn2c1CN1CCC(CO)CC1)N1CCc2ccccc2C1	nt	-3.9	nt	nt	nt	nt	nt	nt
COc1ccc(CNC(=O)C(C#N)c2nc3ccccc3nc2N2CCCC2)cc1 (stereo not given)	-12.5	53.7*	-2.0	-0.1	-5.3	-1.3	63.0*	74.7*
CCOc1ccc(NC(=O)C2Cc3ccccc3CN2S(=O)(=O)CC)cc1 (stereo not given)	3.6	-5.2	1.0	7.7	-23.8	2.3	nt	nt
COC(=O)C1=COC(C)C2CN3CCc4c([nH]c5cc(OC)c(OC)cc45)C3CC12 (stereo not given)	-13.8	96.2*	nt	0.8	-112.0	0.8	94.3*	113.4*
O=C(CSc1nc(C2CC2)nc2ccccc12)N1c2ccccc2Sc2ccc(C(F)(F)F)cc21	-27.4	47.0*	-4.0	1.0	-21.9	-8.9	11.0	14.1
COc1ccc(CN2CC[C@H]3C=CCc4cccc(c43)C2)cc1	nt	86.7*	nt	nt	nt	nt	19.2	16.2
CCNc1ccccc1CP(=O)(c1ccccc1)c1ccccc1O (stereo not given)	nt	+	nt	nt	nt	nt	30.0	17.8
O=C(CSc1ccc(Cl)cc1)c1ccco1	41.0	63.5*	-1.0	-0.7	4.4	5.0	23.2	75.2*
SMILES	Mcl1-Noxa inh	MCL1-BIM inh	Mcl-1 Bim block	L929 necroptosis	Mcl1 Bid PPI	TNF death inh	BCLXL inh confirm	MCL1 BIM confirm
COc1cccc(NS(=O)(=O)c2ccc3c(c2)C2C=CCC2C(c2ccc(C(=O)O)cc2)N3)c1 (stereo not given)	97.0*	58.4*	6.0	1.9	14.1	0.6	29.2	46.0*
CC(C)CCNc1c(-c2cccs2)nc2ccccn12	18.4	67.7*	0.0	-0.2	-49.0	0.1	46.0*	69.0*
Cc1ccc(N2C(=O)[C@@H]3[C@H](C2=O)C2CCCN2[C@@H]3C(=O)c2ccccc2)cc1 (stereo not given in full)	24.4	81.0*	0.0	-1.2	-7.6	-3.7	63.7*	75.7*
CCOC(=O)c1c(OCC)[nH]c2c1cc(O)c1ccccc12	75.0*	41.5*	8.0	1.2	-23.0	-7.3	55.9*	73.0*
NC(=O)c1cc2ccc(O)cc2oc1=NCc1ccccc1	2.2	151.2*	-3.0	5.6	-11.0	1.5	170.4*	198.6*
Cc1cc(SCC(=O)N/N=C/c2ccc(O)c(O)c2O)c(C)cc1Br	84.2*	50.7*	-2.0	0.6	17.7	-11.6	6.7	34.4
CC1CCC/C(=C\Nc2ccc(O)cc2)C1=O (stereo not given)	34.2	7.9	0.0	0.6	-162.6	-8.3	nt	nt
COc1ccc(OC)c(S(=O)(=O)NC2CCCCNC2=O)c1 (stereo not given)	nt	5.9	nt	nt	nt	nt	nt	nt
CCOC(=O)N1CCN(c2ncnc3c2[nH]c2ccc(OC)cc23)CC1	16.1	-0.1	0.0	-0.1	-35.9	0.0	nt	nt
CC(NC(=O)CCNC(=O)N1CCn2c1nc1ccccc12)c1ccccc1 (stereo not given)	nt	2.4	nt	nt	nt	nt	nt	nt
O=S1(=O)CCC(NC2CCCC2)C1 (stereo not given)	nt	5.7	nt	nt	nt	nt	nt	nt
CC1CC(=O)c2c(cc3c(-c4c(O)cc(O)c5c(O)c6c(cc45)OC(C)CC6=O)c(O)cc(O)c3c2O)O1 (stereo not given)	93.4*	76.0*	0.0	-0.5	46.7	-10.9	24.6	22.9
CC(=O)c1sc(-c2ccc(F)cc2F)nc1C	-27.9	8.5	nt	1.2	-6.5	0.4	nt	nt
CC1CCN(C(=O)CSc2nc3c(c(=O)n2C)SC(C)C3)CC1 (stereo not given)	nt	8.0	nt	nt	nt	nt	nt	nt
CC(=O)N1c2ccccc2C(=O)C1N1CCCCC1 (stereo not given)	-18.5	68.9*	-5.0	1.9	-6.4	1.1	51.8*	63.5*
CN1CCN(C(c2ccc(Cl)cc2)c2cc(Cl)c3cccnc3c2O)CC1 (stereo not given)	nt	43.4*	nt	nt	nt	nt	35.6*	95.4*
O=Cc1ccccc1OCc1nnsc1Cl	20.2	4.2	0.0	-1.2	-5.5	-4.4	nt	nt
CCOc1ccc2nc3cc(NCc4ccc(OC)cc4)ccc3c(N)c2c1	nt	+	nt	nt	nt	nt	139.4*	166.1*

Screening data deposited in PubChem BioAssay by several laboratories.
